Among the data in PubChem BioAssay (NCI) are growth inhibition values, retold here.

This is part of a sample that, as a whole, favours compounds with a hit. Of some 79,000 tested, about 15% had one in any assay. Unmarked numbers belong to inactive results. The source made the active and inactive calls. Rule as the data show it: active = growth inhibition above about 70%; inactive = the rest.

A short description of experiment [1]: NCI Yeast Anticancer Drug Screen. Data for the rad50 strain (AID 155).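 Also: 0% = growth of vehicle-only cultures of the same strain.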 To be noted: S. cerevisiae rad50 strain growth inhibition, stronger effect = higher value. The method in brief: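 A DNA repair-deficient yeast mutant serves as the test organism; compound-induced growth inhibition is calculated against vehicle-treated cells.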
The nature of experiment [2]: NCI Yeast Anticancer Drug Screen. Data for the mec2-1 strain (AID 157). To be noted: S. cerevisiae mec2-1 strain, stronger effect = higher value. The method in brief: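 Compounds were applied to mec2-1 yeast cells. Their growth was then compared with that of vehicle-treated cultures to give growth inhibition.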
Experiment [3] is described as follows: NCI Yeast Anticancer Drug Screen. Data for the sgs1 mgt1 strain (AID 161).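 Also: 0% = growth of cultures given vehicle only.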 To be noted: S. cerevisiae sgs1 mgt1 strain, stronger effect = higher value. The method in brief:
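Percent growth inhibition was derived by comparing compound-exposed mutant yeast with vehicle-exposed cultures. The strain carries alterations in DNA damage repair.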

The nature of experiment [4]: NCI Yeast Anticancer Drug Screen. Data for the cln2 rad14 strain (AID 165).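 Also: 0% = growth equal to vehicle treated cultures.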 To be noted: S. cerevisiae cln2 rad14 strain, stronger effect = higher value. The method in brief: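 Strain: cln2 rad14 yeast, altered in cell cycle control and DNA damage repair. Read-out: growth inhibition vs vehicle.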
The nature of experiment [5]: NCI Yeast Anticancer Drug Screen. Data for the bub3 strain (AID 167). To be noted: S. cerevisiae bub3 mutant strain, stronger effect = higher value. In outline:
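Inhibition values come from growth of compound-treated mutant yeast normalised to vehicle-treated controls.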

A short description of experiment [6]: NCI Yeast Anticancer Drug Screen. Data for the mlh1 rad18 strain (AID 175). To be noted: S. cerevisiae mlh1 rad18 strain growth inhibition, stronger effect = higher value. The method in brief: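 A repair-deficient yeast strain is exposed to test compound, and growth is scored relative to vehicle-treated controls.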
Setting [7] is: at 5.0 µM (retest, dose inferred, filed as 0.5).
Where [8] appears, read: at 50.0 µM (retest, dose inferred, filed as 5.0).

In the case of `CCC[CH2][Sn]([CH2]CCC)([O]C(=O)c1cccc(F)c1F)[O]C(=O)c1cccc(F)c1F`, the growth inhibition in experiment [1] (setting [7]) was 73% (active); in experiment [1] (setting [8]) it was 73% (active); in experiment [1] (at 50.0 µM), 86.6% (active); in experiment [2] (setting [7]) it was 62%; in experiment [2] (setting [8]), 62%; in experiment [2] (at 50.0 µM) it was 88% (active). Besides, the growth inhibition was 78% (active) in experiment [3] (setting [7]); 78% (active) in experiment [3] (setting [8]); 86.5% (active) in experiment [3] (at 50.0 µM); 55% in experiment [4] (setting [7]); 55% in experiment [4] (setting [8]); 88.7% (active) in experiment [4] (at 50.0 µM). Also, the growth inhibition was 62% in experiment [5] (setting [7]); 62% in experiment [5] (setting [8]); 87.9% (active) in experiment [5] (at 50.0 µM); 67% in experiment [6] (setting [7]); 67% in experiment [6] (setting [8]); 86.4% (active) in experiment [6] (at 50.0 µM).
Regarding `Cc1[nH]ccc2c(C)c3nc4ccccc4c3cc12`, the growth inhibition was 47% in experiment [1] (setting [7]); 97% (active) in experiment [1] (setting [8]); 90% (active) in experiment [1] (at 50.0 µM); 10% in experiment [2] (setting [7]); 87% (active) in experiment [2] (setting [8]); 88.3% (active) in experiment [2] (at 50.0 µM). The growth inhibition was 14% in experiment [3] (setting [7]); 87% (active) in experiment [3] (setting [8]); 90.5% (active) in experiment [3] (at 50.0 µM); 4% in experiment [4] (setting [7]); 82% (active) in experiment [4] (setting [8]); 82.9% (active) in experiment [4] (at 50.0 µM). In addition, the growth inhibition in experiment [5] (setting [7]) was 9%; in experiment [5] (setting [8]), 73% (active); in experiment [5] (at 50.0 µM), 89% (active); in experiment [6] (setting [7]) it was 13%; in experiment [6] (setting [8]) it was 95% (active); in experiment [6] (at 50.0 µM), 90.3% (active).
On to `C=Cc1nc(N)nc(-c2ccc(C)cc2)n1`, for which the growth inhibition in experiment [1] (setting [7]) was 7%; in experiment [1] (setting [8]), 91% (active); in experiment [1] (at 50.0 µM) it was 92.3% (active); in experiment [2] (setting [7]), 12%; in experiment [2] (setting [8]), 94% (active); in experiment [2] (at 50.0 µM) it was 91.3% (active). Also, the growth inhibition in experiment [3] (setting [7]) was 3%; in experiment [3] (setting [8]), 95% (active); in experiment [3] (at 50.0 µM) it was 92.6% (active); in experiment [4] (setting [7]) it was -8%; in experiment [4] (setting [8]), 74% (active); in experiment [4] (at 50.0 µM) it was 49.2%. For the same compound, the growth inhibition in experiment [5] (setting [7]) was 6%; in experiment [5] (setting [8]) it was 93% (active); in experiment [5] (at 50.0 µM) it was 86% (active); in experiment [6] (setting [7]), 7%; in experiment [6] (setting [8]) it was 96% (active); in experiment [6] (at 50.0 µM), 95.2% (active).
As to `CCOC(=O)NC(NNc1ccc([N+](=O)[O-])cc1[N+](=O)[O-])(C(F)(F)F)C(F)(F)F`, the growth inhibition is 1% in experiment [1] (setting [7]); 99% (active) in experiment [1] (setting [8]); 97.3% (active) in experiment [1] (at 50.0 µM); -3% in experiment [2] (setting [7]); 99% (active) in experiment [2] (setting [8]); 98.2% (active) in experiment [2] (at 50.0 µM). The growth inhibition in experiment [3] (setting [7]) was 6%; in experiment [3] (setting [8]) it was 99% (active); in experiment [3] (at 50.0 µM), 98.4% (active); in experiment [4] (setting [7]) it was 21%; in experiment [4] (setting [8]) it was 98% (active); in experiment [4] (at 50.0 µM), 98.7% (active). The growth inhibition was 19% in experiment [5] (setting [7]); 97% (active) in experiment [5] (setting [8]); 98% (active) in experiment [5] (at 50.0 µM); 4% in experiment [6] (setting [7]); 98% (active) in experiment [6] (setting [8]); 98.5% (active) in experiment [6] (at 50.0 µM).
For the compound `CCN1CC(=O)N(C)C1=S`, the growth inhibition in experiment [1] (setting [7]) is -9%; in experiment [1] (setting [8]), 5%; in experiment [1] (at 50.0 µM), 84.7% (active); in experiment [2] (setting [7]), -6%; in experiment [2] (setting [8]), -19%; in experiment [2] (at 50.0 µM) it was 71.2% (active). Moreover, the growth inhibition is 8% in experiment [3] (setting [7]); -11% in experiment [3] (setting [8]); 89% (active) in experiment [3] (at 50.0 µM); 20% in experiment [4] (setting [7]); 39% in experiment [4] (setting [8]); 74.9% (active) in experiment [4] (at 50.0 µM). The growth inhibition in experiment [5] (setting [7]) is 12%; in experiment [5] (setting [8]) it was 18%; in experiment [5] (at 50.0 µM), 83.8% (active); in experiment [6] (setting [7]), -5%; in experiment [6] (setting [8]), -41%; in experiment [6] (at 50.0 µM), 79.5% (active).
With `Cc1cc(Cc2ccccc2)ccc1O`, the growth inhibition in experiment [1] (setting [7]) was 0%; in experiment [1] (setting [8]), 66%; in experiment [1] (at 50.0 µM), 51.2%; in experiment [2] (setting [7]), -6%; in experiment [2] (setting [8]), 39%; in experiment [2] (at 50.0 µM), 96.4% (active). Also, the growth inhibition is -1% in experiment [3] (setting [7]); 50% in experiment [3] (setting [8]); 55.8% in experiment [3] (at 50.0 µM); -5% in experiment [4] (setting [7]); 15% in experiment [4] (setting [8]); 57.5% in experiment [4] (at 50.0 µM). The growth inhibition in experiment [5] (setting [7]) was -11%; in experiment [5] (setting [8]), 47%; in experiment [5] (at 50.0 µM), 81% (active); in experiment [6] (setting [7]), 8%; in experiment [6] (setting [8]) it was 60%; in experiment [6] (at 50.0 µM), 41%.
`Cc1cccc(N=Nc2ccc(O)cc2)c1`: the growth inhibition was -152% in experiment [1] (setting [7]); 98% (active) in experiment [1] (setting [8]); 99.6% (active) in experiment [1] (at 50.0 µM); -58% in experiment [2] (setting [7]); 98% (active) in experiment [2] (setting [8]); 99.5% (active) in experiment [2] (at 50.0 µM). In addition, the growth inhibition is -71% in experiment [3] (setting [7]); 98% (active) in experiment [3] (setting [8]); 99.4% (active) in experiment [3] (at 50.0 µM); -71% in experiment [4] (setting [7]); 98% (active) in experiment [4] (setting [8]); 98.6% (active) in experiment [4] (at 50.0 µM). In addition, the growth inhibition in experiment [5] (setting [7]) is -72%; in experiment [5] (setting [8]) it was 97% (active); in experiment [5] (at 50.0 µM), 98.5% (active); in experiment [6] (setting [7]), -154%; in experiment [6] (setting [8]) it was 98% (active); in experiment [6] (at 50.0 µM), 99.3% (active).
For the compound `COc1ccccc1CN1CCCN(Cc2ccccc2OC)C1c1ccccc1F`, the growth inhibition was 2% in experiment [1] (setting [7]); -2% in experiment [1] (setting [8]); 55.9% in experiment [1] (at 50.0 µM); -9% in experiment [2] (setting [7]); -11% in experiment [2] (setting [8]); 43.5% in experiment [2] (at 50.0 µM). The growth inhibition in experiment [3] (setting [7]) was 4%; in experiment [3] (setting [8]), 8%; in experiment [3] (at 50.0 µM) it was 62.6%; in experiment [4] (setting [7]), 1%; in experiment [4] (setting [8]), -1%; in experiment [4] (at 50.0 µM), 36.6%. Further, the growth inhibition in experiment [5] (setting [7]) is 0%; in experiment [5] (setting [8]), -5%; in experiment [5] (at 50.0 µM) it was 78.8% (active); in experiment [6] (setting [7]), 16%; in experiment [6] (setting [8]) it was 16%; in experiment [6] (at 50.0 µM) it was 41%.
Consider `Cc1cc(NCCCCCCNc2cc(C)nc3cc(N(C)C)ccc23)c2ccc(N(C)C)cc2n1`, for which the growth inhibition was 11% in experiment [1] (setting [7]); 90% (active) in experiment [1] (setting [8]); 68.5% in experiment [1] (at 50.0 µM); 0% in experiment [2] (setting [7]); 96% (active) in experiment [2] (setting [8]); 85.2% (active) in experiment [2] (at 50.0 µM). The growth inhibition is 9% in experiment [3] (setting [7]); 95% (active) in experiment [3] (setting [8]); 26.7% in experiment [3] (at 50.0 µM); 8% in experiment [4] (setting [7]); 79% (active) in experiment [4] (setting [8]); 13% in experiment [4] (at 50.0 µM). The growth inhibition in experiment [5] (setting [7]) is -7%; in experiment [5] (setting [8]) it was 96% (active); in experiment [5] (at 50.0 µM), 1.15%; in experiment [6] (setting [7]) it was 7%; in experiment [6] (setting [8]) it was 92% (active); in experiment [6] (at 50.0 µM), 7.45%.
Take `CCc1cccc(CC)c1NC(=O)C1=C(C)NC(C)=C(C(=O)Nc2c(CC)cccc2CC)C1c1ccc2c(c1)OCO2`: the growth inhibition was 54% in experiment [1] (setting [7]); 54% in experiment [1] (setting [8]); 91.9% (active) in experiment [1] (at 50.0 µM); 45% in experiment [2] (setting [7]); 45% in experiment [2] (setting [8]); 92.5% (active) in experiment [2] (at 50.0 µM). In addition, the growth inhibition in experiment [3] (setting [7]) is 45%; in experiment [3] (setting [8]), 45%; in experiment [3] (at 50.0 µM) it was 93.2% (active); in experiment [4] (setting [7]), 26%; in experiment [4] (setting [8]), 26%; in experiment [4] (at 50.0 µM), 91.3% (active). Further, the growth inhibition in experiment [5] (setting [7]) is 39%; in experiment [5] (setting [8]), 39%; in experiment [5] (at 50.0 µM), 89.2% (active); in experiment [6] (setting [7]) it was 43%; in experiment [6] (setting [8]), 43%; in experiment [6] (at 50.0 µM) it was 87.5% (active).
